Consider 14 compounds from PubChem BioAssay.

Experiment [1] can be described thus: A549 cell viability effects, profiling panel, calcein-AM fluorescence, 48 h, basal (AID 1162). The conditions noted are these: higher = more signal.
Experiment [2] can be described thus: adipocyte viability effects, profiling panel, cell-based, 3T3-L1 adipocytes, calcein-AM fluorescence, 48 h, basal (AID 1163). The conditions noted are these: 3T3-L1 adipocytes viability, higher = more signal.
Experiment [3] is described as follows: HepG2 cell viability effects, profiling panel, calcein-AM fluorescence, 48 h, basal (AID 1164). As to conditions: higher = more signal.
Experiment [4] in a line: MM1S cell viability effects, profiling panel, calcein-AM fluorescence, 48 h, basal (AID 1165).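 Note: viability of MM1S multiple myeloma cells under basal unstimulated conditions.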 The conditions noted are these: higher = more signal.
Experiment [5] is described as follows: basal RPMI8226 viability, no added stimulus, profiling panel, cell-based, calcein-AM fluorescence, 48 h, PK04 Diversity Set (AID 1166).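 Note: cells grown under basal conditions without added stimulus.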 The conditions noted are these: RPMI8226 myeloma viability, higher = more signal.
Experiment [6] can be described thus: basal HepG2 mitochondrial membrane potential changes, profiling panel, cell-based, JC-1 fluorescence, 24 h, 100 nL compound (AID 1167). As to conditions: higher = more signal.
Experiment [7] is described as follows: basal 3T3-L1 adipocyte mitochondrial potential changes, profiling panel, cell-based, JC-1 fluorescence, 3T3-L1 adipocytes, 24 h, 100 nL compound (AID 1168). As to conditions: JC-1 mitochondrial fluorescence, higher = more signal, called active from +8 up or from −8 down.
The nature of experiment [8]: basal RPMI8226 mitochondrial membrane potential changes, profiling panel, cell-based, JC-1 fluorescence, 24 h, 100 nL compound (AID 1169). As to conditions: RPMI8226 myeloma, JC-1 mitochondrial potential fluorescence, higher = more signal.
Experiment [9] is described as follows: basal MM1S mitochondrial membrane potential changes, profiling panel, cell-based, JC-1 fluorescence, 24 h, 100 nL compound (AID 1170). The conditions noted are these: higher = more signal.
Experiment [10] in a line: A549 lung cancer cell viability effects, profiling panel, resazurin fluorescence, 24 h, PK04 Diversity Set (AID 1171). As to conditions: higher = more signal, called active from +8 up or from −8 down.

Calls of active or inactive are those of the source.
Note: test concentration not given here.

Turning to `COc1cccc([C@H]2Oc3ccc(OC)cc3C(=NOC(C)CN3CCCc4nc(C)c(C)cc43)[C@@H]2O)c1` (stereo not given in full), the z-score in experiment [1] was -0.0217; in experiment [2], -0.529; in experiment [3], 0.778; in [4], 0.296; in experiment [5] it was -0.627; in experiment [6] it was 0.0313. Also, the z-score was -1.29 (inactive) in experiment [7], 0.239 in experiment [8], -0.947 in experiment [9] and -0.455 (inactive) in experiment [10].

Consider `CCOC(=O)CCN1C(=O)[C@H]2[C@H]3[C@H](O)[C@H](O)CC(=NOCc4ccccc4)[C@@H]3CC[C@H]2C1=O`, for which the z-score in experiment [1] was 0.16; in experiment [2], 0.112; in experiment [3], -0.149; in experiment [4], -0.104; in [5] it was 1.16; in experiment [6], -0.761. In addition, the z-score is -0.522 (inactive) in experiment [7], -0.043 in experiment [8], -0.362 in experiment [9] and -0.0452 (inactive) in [10].

With `CN1C(=O)C2C=CC(C(O)C(c3ccccc3)c3ccccc3)N(NC(=O)OC(C)(C)C)C2C1=O` (stereo not given), the z-score in [1] is -1.23; in experiment [2], -0.4; in [3], -0.698; in experiment [4], -2.47; in experiment [5] it was -1.61; in experiment [6], -1.46. Moreover, the z-score was -0.378 (inactive) in [7], -0.654 in experiment [8], 0.455 in [9] and 0.383 (inactive) in experiment [10].

For the compound `COC(=O)[C@H](C)NC(=O)CCC1CC(OC(=O)NCc2cccc3ccccc23)CC2(CCCC(COC(=O)NCC3CCCCC3)O2)O1` (stereo not given in full), the z-score in experiment [1] was -0.332; in experiment [2], -0.687; in experiment [3], 0.385; in [4], -0.875; in experiment [5], 0.913; in [6], 1.38. Moreover, the z-score in experiment [7] is -0.477 (inactive); in [8] it was -0.188; in experiment [9], -0.652; in experiment [10], 0.458 (inactive).

`COC(=O)[C@@H]1N=C(c2ccc(OCCCO)cc2)O[C@@H]1c1ccccc1N=[N+]=[N-]`: the z-score in experiment [1] was 0.377; in experiment [2] it was 0.557; in experiment [3] it was 0.134; in experiment [4] it was -1.58; in [5], -1.56; in [6], -0.682. In addition, the z-score was 0.761 (inactive) in experiment [7], -0.287 in [8], -0.218 in [9] and 0.4 (inactive) in [10].

Turning to `CC(C)=C1C(=O)C(c2ccccc2)=C2CN3C(=O)N(CCc4ccccc4)C(=O)[C@]3(Cc3ccc(F)cc3)[C@H]21`, the z-score in experiment [1] was -0.751; in experiment [2], -0.0154; in experiment [3], -0.435; in [4], -0.871; in experiment [5] it was -0.975; in experiment [6], 1.07. Besides, the z-score in experiment [7] is -1.68 (inactive); in [8] it was -0.0557; in [9], -0.339; in experiment [10], 0.0406 (inactive).

Consider `CCOC(=O)[C@H](Cc1ccccc1)NC(=O)CCC1CC(OC(=O)NCc2ccc3c(c2)OCO3)CC2(CCCC(COC(=O)NCc3ccccc3)O2)O1` (stereo not given in full), for which the z-score in [1] was -0.195; in experiment [2], -0.64; in experiment [3] it was 0.607; in [4] it was 0.84; in experiment [5], 0.709; in experiment [6], 2.27. In addition, the z-score in experiment [7] was 0.392 (inactive); in experiment [8], 0.0886; in experiment [9], -0.997; in experiment [10] it was 0.98 (inactive).

Turning to `CC(C)CON=C1C[C@@H](O)[C@@H](O)[C@@H]2[C@@H]3C(=O)N(Cc4ccccc4)C(=O)[C@@H]3CC[C@@H]12`, the z-score in [1] is -0.785; in experiment [2], 0.449; in experiment [3] it was -0.946; in experiment [4], 0.479; in [5] it was -0.129; in experiment [6] it was 0.173. Moreover, the z-score in [7] is -0.272 (inactive); in experiment [8] it was -0.313; in [9], -0.659; in [10], 0.676 (inactive).

For `CC(C)NC(=O)[C@@]1(c2ccc([N+](=O)[O-])cc2)CC(=O)N(CC23CC4CC(CC(C4)C2)C3)[C@@H]1c1ccc(CO)cc1I`, the z-score was -1.58 in [1]; 0.58 in [2]; -4.89 in experiment [3]; -3.8 in experiment [4]; -4.29 in experiment [5]; 0.421 in experiment [6]. The z-score in experiment [7] was 0.402 (inactive); in experiment [8] it was -0.929; in [9] it was -2.08; in experiment [10], -3.65 (inactive).

As to `Cn1cccc1C(O)C1C=CC2C(=O)NC(=O)C2N1Nc1ccccn1` (stereo not given), the z-score in experiment [1] was -1.77; in experiment [2], -0.0273; in experiment [3], -2.88; in [4], -1.99; in experiment [5] it was -3.88; in experiment [6] it was -4.01. The z-score in experiment [7] was 1.73 (inactive); in experiment [8] it was -1.11; in experiment [9], -1.88; in experiment [10], -1.14 (inactive).

As to `C=C(/C(=C/C[C@H](OC(C)=O)c1ccc(OCCO)cc1)c1cnc2ccccc2c1)C(C)C`, the z-score in [1] was 0.207; in experiment [2], 1.03; in experiment [3], -0.427; in experiment [4] it was -0.753; in [5] it was 0.383; in [6], 1.56. For the same compound, the z-score in [7] was -0.449 (inactive); in experiment [8], -0.416; in experiment [9], 0.0674; in [10], 1.76 (inactive).

With `CS(=O)(=O)CCOC(=O)C1=CC(CCCO)=CC(c2cccs2)N(Cc2cccc(OC(F)(F)F)c2)C=C1C(=O)OCCS(C)(=O)=O` (stereo not given), the z-score in experiment [1] is 0.0985; in [2], 0.783; in experiment [3], 0.464; in [4], -3.28; in experiment [5] it was -3.74; in experiment [6], 0.423. The z-score in [7] was -0.268 (inactive); in [8] it was -0.662; in [9], -1; in experiment [10] it was -0.284 (inactive).

On to `CCN1C(=O)[C@H]2[C@H]3[C@H](O)[C@H](O)CC(=NOCC=C(C)CCC=C(C)C)[C@H]3CC[C@H]2C1=O`, for which the z-score in experiment [1] was -0.107; in experiment [2] it was 0.393; in [3] it was -0.118; in experiment [4], 0.805; in experiment [5], 0.169; in experiment [6] it was -0.702. Also, the z-score in experiment [7] was 0.0735 (inactive); in experiment [8], 0.568; in experiment [9], 0.0613; in experiment [10], -1.01 (inactive).

For the compound `O=C(CS)NCCCCCNC(=O)[C@H]1C[C@H]2C(=O)N3CCC[C@H]3C(=O)N2[C@H]1c1cccc(OCCO)c1`, the z-score is 0.631 in [1]; -0.367 in experiment [2]; 0.432 in experiment [3]; -0.0388 in experiment [4]; -0.198 in experiment [5]; 2.21 in experiment [6]. Also, the z-score is 0.0249 (inactive) in [7], -0.736 in experiment [8], -0.419 in [9] and 0.477 (inactive) in experiment [10].
